# Out of some 3,200 compounds screened, about 110 (3.4%) showed an effect of 50% or more. The full list was thinned out, with strong results kept by preference.
# System: T1, V. cholerae SAD30
# T1 construct: SAD30
# Parameters: species or system S. aureus MSSA476 (TSB) or V. cholerae SAD30 (LB); 384-well bacterial growth screen at 25 uM, OD600 relative to DMSO control
# Conditions: relative growth, OD600, LB; 25 µM; inhibitor
row,Compound,% of control remaining [%]
1,"CC(Cl)C(=O)N1CCN(S(=O)(=O)c2ccccc2)CC1 (centres unmarked) [6-B12, 1-[4-(benzenesulfonyl)piperazin-1-yl]-2-chloropropan-1-one]",88.4254
2,"CS(=O)(=O)N1CCc2cc(C(=O)CCl)ccc21 [10-B19, 2-chloro-1-(1-methanesulfonyl-2,3-dihydro-1H-indol-5-yl)ethan-1-one]",18.0791
3,"C=CC(=O)N1CC[C@H](NS(C)(=O)=O)C1 [2-H21, N-[(3S)-1-(prop-2-enoyl)pyrrolidin-3-yl]methanesulfonamide]",102.239
4,"COc1ccccc1NC(=O)C(C)Cl (centres unmarked) [5-L20, 2-chloro-N-(2-methoxyphenyl)propanamide]",97.5097
5,"CC(Cl)C(=O)c1ccc(NS(C)(=O)=O)cc1 (centres unmarked) [10-A08, N-[4-(2-chloropropanoyl)phenyl]methanesulfonamide]",98.4999
6,"O=C1C=CC(=O)N1c1cnccn1 [10-P07, 1-(pyrazin-2-yl)-2,5-dihydro-1H-pyrrole-2,5-dione]",97.4089
7,"COc1ccc(NC(=O)CCl)c([N+](=O)[O-])c1 [4-I21, 2-chloro-N-(4-methoxy-2-nitrophenyl)acetamide]",107.311
8,"COc1ccc(Cl)cc1N1C(=O)C=CC1=O [10-K10, 1-(5-chloro-2-methoxyphenyl)-2,5-dihydro-1H-pyrrole-2,5-dione]",24.1574
9,"COc1ccc(Cl)cc1CNC(=O)CCl [6-A16, 2-chloro-N-[(5-chloro-2-methoxyphenyl)methyl]acetamide]",95.2507
10,"Cc1ccccc1-n1c(C)cc(C(=O)CCl)c1C [10-H20, 2-chloro-1-[2,5-dimethyl-1-(2-methylphenyl)-1H-pyrrol-3-yl]ethan-1-one]",100.526
11,"CC(Cl)C(=O)Nc1sccc1C(N)=O (centres unmarked) [5-C21, 2-(2-chloropropanamido)thiophene-3-carboxamide]",107.429
12,"Cc1noc(C)c1CN(C)C(=O)CCl [5-G06, 2-chloro-N-[(3,5-dimethyl-1,2-oxazol-4-yl)methyl]-N-methylacetamide]",92.4661
13,"Cc1cccc(C=C(C#N)C(=O)Nc2ccc(C(=O)O)cc2)c1 [8-M21, 4-[2-cyano-3-(3-methylphenyl)prop-2-enamido]benzoic acid]",75.7988
14,"C=CC(=O)NCc1c(Cl)c(C(F)(F)F)nn1C [2-J07, N-{[4-chloro-1-methyl-3-(trifluoromethyl)-1H-pyrazol-5-yl]methyl}prop-2-enamide]",87.88

# Reference: article PMC11995724, “Antibiotic target discovery by integrated phenotypic and activity-based profiling of electrophilic fragments” (Cell chemical biology, 2025)
